What all share (test): qHTS profiling for inhibitors of Plasmodium falciparum proliferation (AID 504749); also: nearly all actives have a fitted effect of over 60% in size
Holding throughout (conditions): P. falciparum in erythrocytes, SYBR Green DNA, 72 h; series mostly up to 28.7 µM
Background: In qHTS, concentration-response curves come from the screen itself.

One assay concerns GB4. The method in brief: (§1)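 In a 72 h erythrocytic culture (37 C, humidified, 5% CO2) at 2.5% hematocrit and 0.3% starting parasitemia, compounds were tested; SYBR Green I in detergent lysis buffer stained parasite DNA overnight.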
The subject of a further assay is HB3. The method in brief:
as §1

A further assay deals with ICS. The method in brief:
as §1

For a further assay, the system named is JCK. The method in brief:
as §1

The subject of a further assay is N140. The method in brief: as §1
Another assay concerns P93_24. The method in brief: as §1
In another assay the test system is P94_40. The method in brief: as §1
The next assay has as its system PAD. The method in brief:
as §1

The next assay relates to FAB9. The method in brief:
as §1

The subject of the next assay is PC15. The method in brief:
as §1

Consider 16 molecules from PubChem BioAssay (NCATS).

SMILES strings stand for the structures. Results filed as inconclusive are left out. Calls of active or inactive are those of the source. Calls follow the shape of the dose curve; as a rule, active = well fitted inhibition curve with a large enough effect; inconclusive = small, poorly fitted or top-dose-only effect; inactive = flat fitted curve, though single readings scatter.
Potency is read from the fitted curve at half-maximal effect.

Turning to `C/C(=C\c1csc(C)n1)[C@@H]1C[C@@H]2O[C@]2(C)CCC[C@H](C)[C@H](O)[C@@H](C)C(=O)C(C)(C)[C@@H](O)CC(=O)O1`, the Potency was 0.0019 µM (active) in the assay on GB4; 0.0009 µM (active) in the assay on HB3; 0.0018 µM (active) with ICS; 0.0089 µM (active) with JCK; 0.0045 µM (active) with N140; 0.0035 µM (active) in the assay on P93_24. Moreover, the Potency in the assay on P94_40 was 0.0028 µM (active); with PAD, 0.0035 µM (active).
As for `CCCCCCCCOC(=O)c1ccccc1C(=O)OCCCCCCCC`, the Potency entry with FAB9, in the assay on GB4, in the assay with HB3, with JCK, in the assay with N140 and with P94_40 was “inactive” throughout. For the same molecule, the Potency result with PAD and with PC15 was “inactive” in each case.
On to `C[C@H]1CCC[C@H](O)CCCCCc2cc(O)cc(O)c2C(=O)O1`, for which the Potency entry with FAB9, in the assay with HB3, in the assay with JCK, in the assay on P93_24, in the assay with PAD and in the assay with PC15 was “inactive” each time.
`COc1ccc2c(c1OC)C(=O)OC2C1c2cc3c(cc2CCN1C)OCO3` (stereo unspecified): the Potency result with FAB9, with HB3, with ICS, in the assay on JCK, in the assay with N140 and in the assay on P93_24 was “inactive” in each case. Moreover, the Potency entry with P94_40, with PAD and in the assay with PC15 was “inactive” in each case.
With `c1ccc2cc(CC3=NCCN3)ccc2c1`, the Potency result in the assay on FAB9, in the assay with HB3, with ICS, in the assay with JCK, in the assay on N140 and in the assay with P93_24 was “inactive” each time. The Potency result in the assay on P94_40, with PAD and in the assay with PC15 was “inactive” in each case.
In the case of `C=CCN=C=S`, the Potency entry with FAB9, in the assay with HB3, in the assay with ICS, in the assay with JCK, with N140 and in the assay on P93_24 was “inactive” throughout. Besides, the Potency result with P94_40, in the assay on PAD and in the assay on PC15 was “inactive” in each case.
In the case of `Oc1cc(Cl)c(Cl)cc1Cl`, the Potency result in the assay on FAB9, with HB3, with JCK, in the assay on N140, in the assay on P93_24 and with P94_40 was “inactive” in each case. The Potency result in the assay with PAD and with PC15 was “inactive” in each case.
Take `COCC(C)N(C(=O)CCl)c1c(C)csc1C` (stereo unspecified): the Potency entry in the assay with FAB9, with GB4, in the assay on HB3, with JCK, with N140 and in the assay with P93_24 was “inactive” each time. In addition, the Potency entry with P94_40, in the assay on PAD and in the assay on PC15 was “inactive” each time.
Regarding `CCCCCl`, the Potency entry with FAB9, in the assay with GB4, in the assay with HB3, in the assay on ICS, with N140 and with P93_24 was “inactive” in each case. Besides, the Potency entry in the assay on P94_40, with PAD and with PC15 was “inactive” throughout.
As for `F/C(COc1ccc2c(c1)[nH]c1ccccc12)=C1/CN2CCC1CC2`, the Potency entry with FAB9 was “inactive”. Further, the Potency is 3.55 µM (active) with ICS, 10 µM (active) in the assay on N140, 6.31 µM (active) in the assay with P93_24 and 8.91 µM (active) in the assay on PAD.
On to `[Cl-].[Cl-].[Hg+2]`, for which the Potency in the assay with FAB9 is 7.08 µM (active); in the assay with GB4 it was 4.78 µM (active); with ICS, 12.6 µM (active); in the assay on N140 it was 10 µM (active); in the assay with PAD it was 7.08 µM (active). The Potency result with HB3 is “inactive”.
Consider `Cc1sc2ccccc2c1CC1=NCCN1`, for which the Potency entry with FAB9, in the assay with HB3, in the assay with ICS, in the assay with JCK, in the assay with N140 and in the assay with P93_24 was “inactive” throughout. The Potency entry with P94_40 and in the assay with PAD was “inactive” throughout.
For the molecule `O=c1[nH]cc(N(CCCl)CCCl)c(=O)[nH]1`, the Potency result with FAB9, in the assay with GB4, in the assay with HB3, in the assay with JCK, with N140 and in the assay with P93_24 was “inactive” throughout. Moreover, the Potency result in the assay on P94_40, in the assay with PAD and with PC15 was “inactive” each time.
As to `CCCCCCCCCC(=O)O[C@H]1CC[C@H]2[C@@H]3CCC4=CC(=O)CC[C@]4(C)[C@H]3CC[C@]12C`, the Potency entry in the assay on FAB9, with GB4, in the assay with HB3, with JCK, in the assay with N140 and with P93_24 was “inactive” throughout. Moreover, the Potency result with P94_40, in the assay on PAD and in the assay on PC15 was “inactive” throughout.
On to `CN1[C@@H]2CC[C@H]1CC(OC1c3ccccc3CCc3ccccc31)C2` (stereo partly specified), for which the Potency entry in the assay on FAB9, in the assay with HB3, with JCK and in the assay on PC15 was “inactive” each time. Also, the Potency in the assay with P93_24 is 3.98 µM (active).
Take `CCOc1ccc2c3c1O[C@H]1[C@@H](O)C=C[C@H]4[C@@H](C2)N(C)CC[C@@]341`: the Potency result in the assay with FAB9, in the assay on HB3, in the assay on ICS, in the assay with JCK, in the assay with N140 and in the assay with P93_24 was “inactive” throughout. Further, the Potency result with P94_40, with PAD and in the assay on PC15 was “inactive” in each case.
